Laboratory results published in publication PMC13494018.
Values without a mark were called inactive. The rule behind the calls is not given here.

B1: d8r1_design_ppi_156_dldesign_0_cycle0_af2pred (protein)
chain: MEEEREREEERRREARRMAQALENAAEAVAARAAAASPAEQPALARAAESLAAAAKVLQKEDPELGAAVEKRAEAILAEIRAR
B2: d8r1_design_ppi_679_dldesign_0_cycle0_af2pred (protein)
chain: AAAAARAAIVDETIARIRAELASRPSLAAFAESVLRRGLALGNEAEAARNVAAMLEAAGATAAAAVAREAAARIEAL
B3: d8r1_design_ppi_638_dldesign_0_cycle1_af2pred (protein)
chain: GDARALRRAADNLARRALEELAAQTATAARAAEVAALLEAGRTEGAAKLAEAAALAAADPLLARAGAYLAAAADFLALAEREE
B4: d8r1_design_ppi_1305_dldesign_0_cycle0_af2pred (protein)
chain: ARAEELAEALLAKAKELSKLPMGEAAKAAAAEARALAEQDPETALAAAELAYKRASEDPSVSSKVRALLGAALGAATQQLAAQKAAA
B5: d8r1_design_ppi_636_dldesign_0_cycle0_af2pred (protein)
chain: DYMDALAAMLKAAAEARALAAAGGDAAAIEAALAKAKELGEEAGKLKGESAKGFAEKVIANVEATIAAAKAARAA
B6: d8r1_design_ppi_1316_dldesign_0_cycle1_af2pred (protein)
chain: SAVAKAAAAAAAAAKKALASHPAIGAAVARSIELGKLEEAAAFATAAAKALIGEEAGEALGKELDKLVAAAKAAA
B7: d8r1_design_ppi_502_dldesign_0_cycle1_af2pred (protein)
chain: SLEELVAKAEKYLKEAAKLSPASLAPSVANALAGITEAAKVSPKAAYNLAKSFLDYVKKNGTAEAAKEAEKALEELEKAAK
B8: d8r1_design_ppi_93_dldesign_0_cycle1_af2pred (protein)
chain: ENKSIAQGLLKAMKAAYEQAKKSGKAAQLKATAEAAKAAAKKAKELGDEETAKELEKLAKEAKELAEKAAAAAA
B9: d8r1_design_ppi_863_dldesign_0_cycle0_af2pred (protein)
chain: SRAERLIEEAERLAKEAKEAAKRVADSPVAPRAKALADATEAFAKGLKAAAAAGGSMEDQEALLRAARNTAEAAKILAEEAEAARAA
B10: d8r1_design_ppi_429_dldesign_0_cycle0_af2pred (protein)
chain: AAAARAAAAAEGAIAAAKLAGESGNLEALKAFVEAAHAAAAKADPATAAALKAKADATLEAAKKAFKEKEEA
B11: d8r1_design_ppi_699_dldesign_0_cycle0_af2pred (protein)
chain: AAVAAAAAAGKAAIEKIEKAAKEAEKINKESGKALKSLAEQAKKLLAEGIANPATRDAKLAGVNNIAAGAETLAKALKEEKA
B12: d8r1_design_ppi_41_dldesign_0_cycle1_af2pred (protein)
chain: RGEEILKKAKEAATRALQLASKDPSLLPLALKALALASEAGYAIAHEGVEKGEELAEKAEKLTEEIEKLAE
B13: d8r1_design_ppi_302_dldesign_0_cycle1_af2pred (protein)
chain: DEEEGKKSALKAAETARRLAEEAAKQAKEKAADPALAKKYVAKAKAYAKAAEDIAKGFPDNAEIKAAAKEAKKAAQQAKEALKA
B14: d8r1_design_ppi_1471_dldesign_0_cycle0_af2pred (protein)
chain: MDDSFGKNVIIDAEREIKRFEEAAKKAEEEDKEVAKEIKKIAEEIKKEAEKIKKGEGKLEHSKKALEAMSKGARLVAEFKAK
B15: d8r1_design_ppi_306_dldesign_0_cycle0_af2pred (protein)
chain: DAARRAKAEALLKQAKEDFKKFAEQAKKEGPSVLKALKNINESVAEHLKKLDPELGEELKKYGEELIKKAEE
B16: d8r1_design_ppi_991_dldesign_0_cycle0_af2pred (protein)
chain: AAAALTAAVAASIKGLAELARKAIDDKSVVKAAANAAKSAAALDKALGKEMSKKLEEAAKKSPEEAVKTIEEVAAKVAAAAAA
B17: d8r1_design_ppi_479_dldesign_0_cycle1_af2pred (protein)
chain: AELAKEAKELAEKGIADPSKAPEAAREIAELFAEAVKKGDNEAAAEAHAELSRIYAANPEAGREGHILAAQLMSKYAVES
B18: d8r1_design_ppi_1240_dldesign_0_cycle1_af2pred (protein)
chain: DDATLKQAAALIAEGQAAAAQATTDPAYAAKAKEAYKKAGEVYPESSEFFNIAGEKTAQAALDKYKAAQAAAAAAAA
B19: d8r1_design_ppi_480_dldesign_0_cycle1_af2pred (protein)
chain: SAAAATEAKAKAWAAEIIAAAKADPAAAAALATEVVATASEEEIRTLLNILAQQAFKSPDGLTALTAVSAAVAARYA
B20: d8r1_design_ppi_1493_dldesign_0_cycle0_af2pred (protein)
chain: EEEKKKLREEAIKLAKKAAEIAKKSENAKEVIEEIEKAIKYLEEGDYEKAAKELAKAGRLADPEARGYINRALLKVGEAK
B21: d8r1_design_ppi_353_dldesign_0_cycle1_af2pred (protein)
chain: TAAAKAAADAALANLQAFLDVVVAADPQNIARVEKAAQIAISGGKVLAAQHPEVADYAAGAATAAAQAAVDRAKALAAA
B22: d8r1_design_ppi_1325_dldesign_0_cycle0_af2pred (protein)
chain: SSGKEKAAEYRAKADALAAQESPETQAQLRALAERVLKAAEEGVEALAKAAAEAAAFGAATSPTAQAAAREAIAAGVAL
B23: d8r1_design_ppi_371_dldesign_0_cycle0_af2pred (protein)
chain: SAEKAALLAQGKAYFATAKAAAAAAIKLKEAGGSEKTVQALIEQAKAAGEKATALFEAYDPELGKKVKEEVDALLAAAKA
B24: d8r1_design_ppi_36_dldesign_0_cycle0_af2pred (protein)
chain: REEVRAKLEAAAAALREVDPVAGEGFRRLAELAFSGEVNGAWAALASLLEHYLPAAEAHDPELGAIVAEAREAALEEWERIQAE
B25: d8r1_design_ppi_1220_dldesign_0_cycle1_af2pred (protein)
chain: AEERAEELAKEAFKLLSEAAKAAATATTEEQVKKGEELAEKAKKLAEELLKEDPSKKGLSEGIKRAAEKVKKAAEEKKKEL
B26: d8r1_design_ppi_955_dldesign_0_cycle0_af2pred (protein)
chain: LYAELAARVRAIMAAAGMSPREADTVAAFALAAAADPELEEAMREKMRKAAGPEFEPAVEEAIALAREAAAAL
B27: d8r1_design_ppi_988_dldesign_0_cycle1_af2pred (protein)
chain: SEAAMAAAIAAAHAAAQAVVAADPAAAPFARALMSYAMLAVSDPAAGLAGLAAVAEAAAAAGAAAMAAVAAATRAALAAAHA
B28: d8r1_design_ppi_655_dldesign_0_cycle1_af2pred (protein)
chain: DDNKAAANAAKTGGNSSNERAKKLLAAGIASGDKALIAQAATLFANAATLYAFANAKTGPEYQANVDAAKANQAAANAALA
B29: d8r1_design_ppi_414_dldesign_0_cycle0_af2pred (protein)
chain: MEEELKKIKELGKKAAKLAEEEGEEGFKKAIAELEKAAAEAAKGEKAKELQKLVGQGIIDVGKAAYKKEEKKEEELAK
B30: d8r1_design_ppi_1379_dldesign_0_cycle1_af2pred (protein)
chain: SAAAGAAVAAAGIAAMRAGAAADGLAGARAAAREAARAAMALFRKDPDAGAAALAALDAAWAAISAALAA
B31: d8r1_design_ppi_1319_dldesign_0_cycle1_af2pred (protein)
chain: AAAEELKTLAAESIGLIDQAEKALKAGTDELNYLKLVAASARKLGPEIAKLVTAALKAAKAGDKETALKYLKEARKLAEKIAA
B32: d8r1_design_ppi_640_dldesign_0_cycle0_af2pred (protein)
chain: SEEEEKKAEYLKKAGAAASRAGKVAAANAGNPEIQALAKKAAKALNEAFASNVEEAKKKAEEVEKLAAEAEALAA
B33: d8r1_design_ppi_1206_dldesign_0_cycle1_af2pred (protein)
chain: SPAAQWAALDADLKQARELAKKAKEVGNEEEAKKVEAALKKAEAAAAAARADPSLYHEARRAVGEAQVEALKVISKG
B34: d8r1_design_ppi_429_dldesign_0_cycle1_af2pred (protein)
chain: AAAALAAAAAEGAIELAEYQVEIGNLEAARAFVEGALRAAARADPATAAELRARARAVLEEAERRHKERLEA
B35: d8r1_design_ppi_569_dldesign_0_cycle0_af2pred (protein)
chain: EPSPRVQALLHVGRAAATLIAASGTEAGRAAAAELARLAFEAAASSPEEGQKLLEEALARADEVAAGLPADAAAAVRAHLEAALAAMK
B36: d8r1_design_ppi_149_dldesign_0_cycle0_af2pred (protein)
chain: DEAAEIFAKALDEMDKKVKEAKEEVKKALEEGEKKDPEEAKKKAKEIIEKAIKELKEIAEKAAKKVPKLGPAAKATAEATAKVLK
B37: d8r1_design_ppi_423_dldesign_0_cycle0_af2pred (protein)
chain: SEFDKNMELLKEAGAAISELTARARAEADAAAAEGPDAVRAVAAERIEEARRITEELGEKSSLKESFRGMAERTARTIEAYAAAVIA
B38: d8r1_design_ppi_246_dldesign_0_cycle1_af2pred (protein)
chain: ADPEAAARARAAAAVAGATELLKANPANTPAFAAANAEALADSPAAPEAKAAMAKIAAEAEKAAAARKAAEEAAK

Molecular target: PDL1, Q9NZQ7
Sequence (Q9NZQ7 whole entry): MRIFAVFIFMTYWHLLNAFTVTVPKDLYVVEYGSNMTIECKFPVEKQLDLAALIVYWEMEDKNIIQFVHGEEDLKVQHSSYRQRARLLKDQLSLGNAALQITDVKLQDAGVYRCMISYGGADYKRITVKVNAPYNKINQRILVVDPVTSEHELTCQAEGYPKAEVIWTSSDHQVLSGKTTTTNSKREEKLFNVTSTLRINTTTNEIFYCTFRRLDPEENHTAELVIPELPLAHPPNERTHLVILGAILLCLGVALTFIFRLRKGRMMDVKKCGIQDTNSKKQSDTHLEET

Row | Binder | binding in a display sort
1 | B1 | not found
2 | B2 | not found
3 | B3 | not found
4 | B4 | not found
5 | B5 | not found
6 | B6 | not found
7 | B7 | not found
8 | B8 | not found
9 | B9 | not found
10 | B10 | not found
11 | B11 | not found
12 | B12 | not found
13 | B13 | not found
14 | B14 | not found
15 | B15 | not found
16 | B16 | not found
17 | B17 | not found
18 | B18 | not found
19 | B19 | not found

Row | Binder | binding in a display sort
20 | B20 | not found
21 | B21 | not found
22 | B22 | not found
23 | B23 | not found
24 | B24 | not found
25 | B25 | not found
26 | B26 | not found
27 | B27 | not found
28 | B28 | not found
29 | B29 | not found
30 | B30 | not found
31 | B31 | not found
32 | B32 | not found
33 | B33 | not found
34 | B34 | not found
35 | B35 | not found
36 | B36 | not found
37 | B37 | not found
38 | B38 | not found
